The values that follow come from PubChem BioAssay AID1851 (National Center for Advancing Translational Sciences (NCATS), 2009).

Molecules are shown by their SMILES. Values joined by “and” are separate entries in the source; they are usually repeats but may differ in a detail not shown here. Equal entries are not always repeated. The campaign covered roughly 16,000 compounds. About 4,000 (25%) were called active. Another 26% or so got no clear call; they are omitted. The list is a sample of the results. A number with no mark means an inactive call. The call rests on the fitted dose curve; in most records, active means well fitted curve in the direction sought with a large enough effect; inconclusive means small, poorly fitted or top-dose-only effect, or effect the other way; inactive means no such curve, though single readings can be large or run the other way.
On the % scale 0 is the no-effect control and ±100 the full control effect.

Chain of Cytochrome P450 2C9 (Homo sapiens) (P11712 whole entry, looked up): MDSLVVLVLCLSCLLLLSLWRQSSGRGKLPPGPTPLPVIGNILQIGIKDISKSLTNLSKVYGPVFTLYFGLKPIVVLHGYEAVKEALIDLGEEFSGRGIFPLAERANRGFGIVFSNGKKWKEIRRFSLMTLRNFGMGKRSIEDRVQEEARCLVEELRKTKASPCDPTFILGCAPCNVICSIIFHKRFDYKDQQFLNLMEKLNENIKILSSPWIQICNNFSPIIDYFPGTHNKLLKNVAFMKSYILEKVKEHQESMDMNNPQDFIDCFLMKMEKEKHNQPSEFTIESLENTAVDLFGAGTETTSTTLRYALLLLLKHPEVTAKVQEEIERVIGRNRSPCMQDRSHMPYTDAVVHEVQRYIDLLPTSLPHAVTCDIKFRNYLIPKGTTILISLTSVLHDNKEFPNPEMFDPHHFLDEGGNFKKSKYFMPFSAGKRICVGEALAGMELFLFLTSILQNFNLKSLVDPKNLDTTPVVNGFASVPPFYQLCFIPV

The assay concerns the target Cytochrome P450 2C9 (Homo sapiens) (UniProt P11712). Nature of the assay: Cytochrome panel assay with activity outcomes. The note with it: recombinant CYP, pro-luciferin dealkylation, luminescence, p450-cyp2c9; series mostly up to 57.1 µM.
By AC50 is commonly meant the midpoint of the concentration-response curve, whichever way the signal moves. Consider `Clc1ccccc1NN(Cc1ccncc1)c1ccccc1Cl`, for which the AC50 was 1.58 µM (active).

`CC(C)Cn1c(=O)n(C)c(=O)c2[nH]cnc21`: the AC50 result was “inactive”.

Take `N#Cc1ccc(CN2CCC3(CC2)CCN(C(=O)c2ccncc2)CC3)cc1`: the AC50 result was “inactive”.

As for `N[C@H](C(=O)O)[C@@H](O)c1cnc[nH]1`, the activity, negative = inhibition was 20.3% [at 11.4 µM].

With `COc1cccc(Nc2ncc3nc(C)c(=O)n(C4CC4)c3n2)c1`, the AC50 entry was “inactive”.

`CC1(C)O[C@@H]2O[C@H]([C@H](O)CO/N=C3/[C@H]4O[C@@H]4[C@@H](O)[C@H]4[C@H]3CCn3c(=O)n(-c5ccccc5)c(=O)n34)[C@@H](O)[C@@H]2O1`: the activity, negative = inhibition was 15.4% [at 11.4 µM].

As for `COc1cccc(-c2ccc3ncnc(N4CCN(C)CC4)c3c2)c1`, the activity, negative = inhibition is -5.64% [at 2.29 µM].

As for `N#Cc1ccc(-c2ccc(F)cc2)nc1Oc1ccc(Cl)c(Cl)c1`, the AC50 result is “inactive”.

As for `Cc1noc(C)c1COc1cccc(C(=O)OCC(=O)N2CC(=O)Nc3ccccc32)c1`, the half-maximal activity concentration (AC50) was 3.55 µM (active).

In the case of `CCOC(=O)N/N=C1/C[C@@H](O)[C@@H](O)[C@@H]2[C@@H]3C(=O)N(Cc4ccccc4)C(=O)[C@H]3CC[C@@H]12`, the activity, negative = inhibition was 23.5% [at 11.4 µM].

Consider `NCCC(=O)O`, for which the AC50 entry was “inactive”.

Turning to `Cc1cccc(C)c1NC(=O)c1cc2c(=O)c3ccccc3oc2nc1C(F)(F)F`, the AC50 entry was “inactive”.

Turning to `COC(=O)[C@H](C)NC(=O)[C@@H](C)CO`, the activity, negative = inhibition is 10.7% [at 11.4 µM].

`N#Cc1c(-n2ccnc2)cccc1-n1ccnc1`: the AC50 is 0.562 µM (active).

Turning to `CC(C)CN1CCCC2(CCN(C(=O)c3csnn3)CC2)C1`, the AC50 entry is “inactive”.

Take `O=C(c1ccco1)N1CCC2(CCN(Cc3ccncc3)CC2)CC1`: the AC50 was 7.94 µM (active).

Take `O=c1c2ccccc2nc2n1CCc1c-2[nH]c2ccccc12`: the AC50 entry was “inactive”.

Consider `Cc1cc(C)n(C(=O)c2cc3c(s2)CCCC3)n1`, for which the AC50 is 11.2 µM (active).

On to `COc1ccc(-c2cc(C(=O)O)c3c(C)nn(-c4ccccn4)c3n2)cc1`, for which the AC50 result was “inactive”.

For `Cn1ncc([N+](=O)[O-])c1C(=O)N1CCOCC1`, the AC50 entry was “inactive”.

Consider `CCCN(CC1CC1)c1nc(C)nc(Nc2c(Cl)cc(Cl)cc2Cl)c1Cl`, for which the AC50 result is “inactive”.

In the case of `Cc1cc(N2C(=O)C(O)=C(C(=O)c3ccco3)C2c2ccc(O)cc2)no1` (stereo not given), the AC50 is 11.2 µM (active).

For `CN1CCN(c2ncc3ncc(=O)n(C[C@H]4CCCO4)c3n2)CC1`, the AC50 entry was “inactive”.

For `O=C(Nc1ccccc1)N1CCSc2cc(Cl)ccc21`, the AC50 was 2.24 µM (active).

For `O=C(c1ccccc1)c1ccc(OCC(O)CN2CCN(Cc3ccccc3)CC2)cc1` (stereo not given), the AC50 is 12.6 µM (active).

As for `CCOC(=O)c1c(NC(=S)NC(=O)c2cnn(CC)c2)sc2c1CCC(C)C2` (stereo not given), the AC50 was 5.01 µM (active).

On to `CCc1cc(C(c2ccccc2OC)N2CCOCC2)c(NC(=O)c2ccccc2)s1` (stereo not given), for which the AC50 was 1.58 µM (active).

For the molecule `COc1ccc(OC)c2[nH]c(=O)c(CCNC(=O)c3ccc(S(=O)(=O)N(C)C)cc3)cc12`, the AC50 was 7.94 µM (active).

With `O=c1c2cnn(-c3ccccc3)c2nnn1/N=C/c1cccnc1`, the AC50 entry is “inactive”.

On to `CCOC(=O)c1cnc(N(C)C)nc1SC(=N)N`, for which the activity, negative = inhibition is -5.38% [at 11.4 µM].

For `O=C(c1cnccn1)N1CCC2(CC1)CN(C(c1ccccc1)c1ccccc1)C2`, the AC50 result was “inactive”.

`CCCC[S@@](=N)(=O)CC[C@@H](N)C(=O)O`: the AC50 result was “inactive”.

With `Cc1ccc(-n2c(C)cc(/C=C(\C#N)C(=O)NCC3CCCO3)c2C)cc1` (stereo not given), the AC50 is 17.8 µM (active).

In the case of `O=C(O)CC[C@@H](C(=O)O)N1C(=O)c2ccccc2C1=O`, the AC50 entry is “inactive”.

`CO[C@@H]1COC(=O)C/C=C\[C@@H](C)[C@H](OC)COC(=O)[C@@H](C)COC(=O)C/C=C\[C@H]1C`: the activity, negative = inhibition was 11.9% [at 11.4 µM].

For the molecule `O=C(c1cccc(F)c1)N1CCC2(CC1)CCN(c1ccc(-c3ccccc3)cc1)CC2`, the AC50 entry is “inactive”.

Consider `CC1CCN(C(=O)c2ccc(COc3ccccc3Cl)o2)CC1`, for which the AC50 is 17.8 µM (active).

For the molecule `CN(C)c1ncc2nc(-c3ccc(Cl)cc3)c(=O)n(Cc3ccc(F)cc3)c2n1`, the AC50 result was “inactive”.

`CCOC(=O)/C(=C/Nc1ccccc1)[N+](=O)[O-]`: the AC50 entry was “inactive”.

On to `CO/N=C(/C)CCC(=O)OC[C@@H]1O[C@H](C#Cc2ccccc2)C=C[C@@H]1Oc1ccc(C)cc1`, for which the activity, negative = inhibition was -2.9% [at 11.4 µM].

On to `CCOC(=O)Oc1c(OC)cc(C(=O)O[C@H]2C[C@H]3CN4CCc5c([nH]c6cc(OC)ccc56)[C@@H]4C[C@H]3[C@@H](C(=O)OC)[C@@H]2OC)cc1OC`, for which the AC50 result was “inactive”.

Consider `NC(=O)C[C@H](N)C(N)=O`, for which the activity, negative = inhibition was -1.03% [at 11.4 µM].

`O=C(Cc1ccc(Br)cc1)Nc1ccccc1Sc1ccccc1`: the AC50 was 2.82 µM (active).

For the molecule `COc1cc([C@H](O)CO)ccc1O`, the AC50 result was “inactive”.

`Cc1ccc(S(=O)(=O)NC(=O)NN2C[C@H]3CCC[C@@H]3C2)cc1`: the AC50 entry is “inactive”.

Consider `COC(=O)c1ccc(C(=O)OC)c(NC(=S)N2CCN(c3ccccc3)CC2)c1`, for which the AC50 was 6.31 µM (active).

As to `CCOC(=O)c1[nH]c(C)c(C(=O)OCC(=O)N2c3ccccc3CC2C)c1C` (stereo not given), the AC50 was 25.1 µM (active).

`COc1ccccc1/C=C/C=N/N1CCN(Cc2cccc3ccccc23)CC1`: the AC50 entry is “inactive”.

For `Cc1cc(S(=O)(=O)NCCCN2CCOCC2)ccc1F`, the AC50 result is “inactive”.

Turning to `CCCCCCCCCCCCCCC/C=C\[C@H](O)[C@@H](NC(=O)CCCCCCCCCCCCC)OC` (tested in a mixture with another compound), the AC50 result is “inactive”.

As for `O=C(Cc1ccc(Cl)cc1)Nc1cccc(-c2nnc(-c3ccco3)o2)c1`, the AC50 is 0.178 µM (active).

`O=C(CN1CCN(Cc2ccccc2)CC1)c1ccc(Br)cc1`: the AC50 entry is “inactive”.

On to `CC(=O)Nc1ccc(S(=O)(=O)N=S(C)C)cc1`, for which the AC50 result was “inactive”.

Turning to `Cc1cccc(C)c1OCC(O)CNC(C)(C)C` (stereo not given), the AC50 entry is “inactive”.

Turning to `C/C(CCN1CCCCc2nc(C)c(C)cc21)=N\OC[C@@H](O)COCc1ccco1`, the activity, negative = inhibition was -10.7% [at 11.4 µM].

Turning to `CCN1C(=O)[C@H]2[C@H]3[C@H](O)[C@H](O)C/C(=N/OCC(C)C)[C@@H]3CC[C@@H]2C1=O`, the activity, negative = inhibition is 28.3% [at 11.4 µM].

For the molecule `Cc1cc(C)n2nc(SCN3C(=O)c4ccccc4C3=O)nc2n1`, the AC50 entry was “inactive”.

With `O=c1c(-c2cccs2)nc2cnc(Oc3cccc(Cl)c3)nc2n1C[C@H]1CCCO1`, the AC50 was 3.16 µM (active).

Regarding `Cc1cccc(C)c1NC(=O)[C@H](C)N`, the AC50 result was “inactive”.

Turning to `CCOC(=O)N/N=C/c1ccccc1F`, the AC50 entry was “inactive”.

For `CCOC(=O)N1CCN(S(=O)(=O)Cc2ccccc2)CC1`, the AC50 entry is “inactive”.

With `CO[C@@H]1COC(=O)[C@H](CCSC)NC(=O)C/C=C\[C@@H](C)COC(=O)[C@@H]2CCCN2C(=O)C/C=C\[C@H]1C`, the activity, negative = inhibition was 13.2% [at 11.4 µM].

Regarding `CSc1n[nH]c(-c2sccc2OCc2ccc(C)cc2)n1`, the AC50 was 5.01 µM (active).

`C[C@](N)(Cc1ccc(O)c(O)c1)C(=O)O`: the AC50 entry is “inactive”.

With `CCn1c(SCC(=O)Nc2nc3ccc(C)cc3s2)nc2c(c1=O)SC(C)C2` (stereo not given), the concentration at half-maximal activity (AC50) was 3.16 µM (active).

`[N-]=[N+]=Nc1ccc(C(=O)CSC[C@@H](NC(=O)CC[C@@H](N)C(=O)O)C(=O)NCC(=O)O)cc1`: the AC50 entry is “inactive”.

Consider `COc1ccc2cc3cc(C(=O)NCc4ccc5c(c4)OCO5)oc3nc2c1`, for which the AC50 was 4.47 µM (active).

With `O=C(Cn1cccc1C(=O)c1ccccc1)NCc1cccs1`, the AC50 result was “inactive”.

As for `O=C(N/C(=C\c1cccnc1)C(=O)N1CCOCC1)c1cccc(Br)c1`, the AC50 entry was “inactive”.

For `O=C(Cc1cccs1)N/N=C/C(Br)=C/c1ccccc1`, the AC50 is 2.82 µM (active).

Take `O=C(O)c1nn(-c2ccccc2)nc1-c1nn(-c2ccccc2)nc1C(=O)O`: the AC50 entry was “inactive”.

Consider `O=C(Cc1ccccc1)N/N=C/c1cc(Br)c(Br)o1`, for which the AC50 is 14.1 µM (active).

With `CCN(CC)CCOC(=O)C1(c2ccc([N+](=O)[O-])cc2)CCCC1`, the AC50 result was “inactive”.

Regarding `Cc1nn(C(=O)c2cccnc2)c(C)c1Sc1ccc(Br)cc1`, the AC50 is 10 µM (active).

On to `OCCN(Cc1ccccc1)Cc1cccc(Cl)c1Cl`, for which the AC50 was 3.98 µM (active).

For the molecule `CCCc1nn(-c2ccccc2)c2c1C(c1cccs1)C(C#N)=C(N)O2` (stereo not given), the half-maximal activity concentration (AC50) was 4.47 µM (active).

With `Cc1noc(C)c1-c1nccc(NCc2cccnc2)n1`, the activity, negative = inhibition is 3.9% [at 2.29 µM].

With `COc1ccc(CNn2c(C)nc3ccccc3c2=O)cc1`, the AC50 was 5.62 µM (active).

As to `Nc1ncnc2c1nc(Sc1ccc(Cl)cc1)n2[C@@H]1O[C@H]2COP(=O)(O)O[C@@H]2[C@H]1O`, the AC50 entry is “inactive”.

In the case of `CCN(CC)CCOC(=O)C(c1ccccc1)c1ccccc1`, the AC50 entry was “inactive”.

`CS(=O)(=O)Nc1cccc(-c2ccc3ncnc(Nc4ccc(F)cc4)c3c2)c1`: the activity, negative = inhibition is -7.12% [at 2.29 µM].

Consider `COC(=O)c1sccc1-c1ccc(C(=O)Nc2cccnc2)o1`, for which the AC50 was 5.01 µM (active).

Consider `Cc1c(-c2ccccc2)oc2c(C(=O)OCCN3CCCCC3)cccc2c1=O`, for which the AC50 result was “inactive”.

As for `O=C(Nc1cccc2nsnc12)c1ccc(-c2cccc(Cl)c2)o1`, the AC50 entry is “inactive”.

Take `CN1CCN(c2ncc3ncc(=O)n(Cc4ccc(F)cc4)c3n2)CC1`: the AC50 result is “inactive”.

As to `COc1cccc(C(C#N)N2N=C(C)CC2(C)C)c1O` (stereo not given), the AC50 entry was “inactive”.

As for `COc1ccc(-c2nc3cnc(OC)nc3n(-c3ccc(OC)cc3)c2=O)cc1`, the AC50 result was “inactive”.

For `COc1ccc(NC(=O)N2CC3(CCN(C(=O)c4cccn4C)CC3)C2)cc1`, the AC50 result was “inactive”.

`Cc1ccc(NC(=O)c2cc(N3C(=O)C4CC=CCC4C3=O)ccc2N2CCOCC2)cc1Cl` (stereo not given): the AC50 was 11.2 µM (active).

Consider `CC[C@]1(C)CC(=O)NC1=O`, for which the AC50 entry was “inactive”.

In the case of `CCN(CC)CCn1c(=S)[nH]c2cc3c(cc2c1=O)OCO3`, the AC50 entry was “inactive”.

Turning to `O=C(CN1CCN(c2ccc(Cl)cc2)CC1)Nc1cccc(F)c1`, the half-maximal activity concentration (AC50) is 2.82 µM (active).

As to `O=C1/C(=N\O)Cc2ccccc21`, the AC50 entry is “inactive”.

Regarding `CC1(C)OC(=O)NC1=O`, the AC50 entry was “inactive”.

With `Cn1cccc1C(=O)N1CCC2(CCN(Cc3ccncc3)CC2)CC1`, the concentration at half-maximal activity (AC50) was 10 µM (active).

As for `CC1CCCC(C)N1CC(O)COCC1COc2ccccc2O1` (stereo not given), the AC50 result was “inactive”.

In the case of `Cc1cc(C)n(-c2nc3ccccc3c(=O)n2OCc2ccc(Cl)cc2)n1`, the AC50 was 5.62 µM (active).

As to `COc1cccc(-c2nc(Nc3ccncc3)c3ccccc3n2)c1`, the activity, negative = inhibition was -24.2% [at 2.29 µM].

With `CC(C)COc1ccc(C(=O)Nc2scc(-c3ccc(Cl)cc3Cl)c2C(N)=O)cc1`, the AC50 is 1.78 µM (active).

For the molecule `O=C1C[C@@H](O)[C@@H](O)[C@H]2[C@@H]3C(=O)N(C4CCCCC4)C(=O)[C@@H]3CC[C@H]12`, the activity, negative = inhibition is 14.6% [at 11.4 µM] and -0.457% [at 11.4 µM] and -8.99% [at 11.4 µM].
